In PubChem BioAssay AID652208 (Broad Institute, 2013):
Results with a measured potency or affinity are listed apart. Activity calls are given as the source filed them.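 How the source made its calls: active means Loss of cell signal with fitted half-effect dose at or below twice the top valid tested dose; inconclusive means Poor fit, or flat fit from -70 to -30 percent; inactive means Half-effect above limit, rising signal, or flat within 30 percent.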

Assay: viability loss in HEK293T cells – cell-based, cherry-picks, cytotoxicity control for HIV Vif inhibitor project, dose response (AID 652208)
Details: CellTiter-Glo luminescence, 24 h; series mostly up to 26 µM
For `CC(=O)Nc1ccc(S(=O)(=O)N2c3ccccc3C(C)=CC2(C)C)cc1`, the outcome was “inactive”.
In the case of `CCN(CC)C(=O)c1cccc(NC(=O)C2=COCCO2)c1`, the outcome is reported as “inactive”.
In the case of `CCc1ccc(S(=O)(=O)Nc2ccc(-c3ccc4nnc(C)n4n3)cc2)s1`, the outcome is reported as “inactive”.
With `CCn1c(SCc2ccc(C(=O)Nc3nccs3)cc2)nnc1-c1ccc(N)cc1` the outcome was “inactive”.
For `COc1ccc(C(=O)Nc2cc(OC)c(NC(=O)Nc3ccccc3)cc2OC)cc1`, the outcome was “inactive”.
For `CCNC(=O)[C@H]1O[C@@H](n2cnc3c(N)nc(NCCc4ccc(CCC(=O)O)cc4)nc32)[C@H](O)[C@@H]1O`, the outcome was “inactive”.
For `O=C1S/C(=C/c2ccc(N3CCOCC3)o2)C(=O)N1Cc1c(F)cccc1Cl`, the outcome was “inactive”.
With `CN(C)c1ccc(/C=C2\SC(=O)N(CCc3nnc(N)s3)C2=O)cc1` the outcome was “inactive”.
With `N#Cc1c(-c2ccccc2)cc(C2CC2)nc1SCC(=O)c1cccs1` the outcome was “inactive”.
For `NCCCCCC(=O)Nc1ccncc1`, the outcome was “inactive”.
In the case of `CCOC(=O)Nc1ccc(NCc2ccc(F)cc2)nc1N`, the outcome is reported as “inactive”.
In the case of `CC(OC(=O)c1c[nH]c2ccccc12)C(=O)N1CCCC1` (configuration not stated), the outcome is reported as “inactive”.
For `Cc1ccc2c(c1)N(CC(=O)N1CCCCCC1)C(=O)C(C)O2` (configuration not stated), the outcome was “inactive”.
In the case of `CN(C)c1ccc(/C=C2\SC(N3CCCCC3)=NC2=O)cc1`, the outcome is reported as “inactive”.
With `Cc1ccc(Nc2nc(N)nc(CSc3nnc(-c4ccncc4)o3)n2)cc1` the outcome was “inactive”.
With `Cc1ncoc1C(=O)N1CCCC(C(=O)c2ccc(Oc3ccccc3)cc2)C1` (configuration not stated) the outcome was “inactive”.
In the case of `COc1cc2ccccc2cc1C(=O)Nc1ccc(Cl)cn1`, the outcome is reported as “inactive”.
For `COc1ccc(N=C2NC(=O)S/C2=C\c2ccc(N(C)C)cc2)cc1`, the outcome was “inactive”.
In the case of `COc1c2occc2c(OC)c2c(=O)cc(C)oc12`, the outcome is reported as “inactive”.
For `CCOC(=O)C1(Cc2cccc(OC)c2)CCN(CCO)CC1`, the outcome was “inactive”.
With `O=C(c1cc(COc2cccc3cccnc23)on1)N1CCC[C@H]1CO` the outcome was “inactive”.
In the case of `CC(C)C(c1nnnn1CC1CCCO1)N1CCN(C2CCCC2)CC1` (configuration not stated), the outcome is reported as “inactive”.
With `CCOC(=O)c1c(NC(=O)CCC(=O)N2CCOCC2)sc2c1CC(C)(C)OC2` the outcome was “inactive”.
With `CC(=O)Nc1ccc(-c2ccnc3c2CC(C(=O)NCc2ccccc2)O3)cc1` (configuration not stated) the outcome was “inactive”.
In the case of `CN(C)c1ccc(C(=O)c2ccc(N(C)C)c3ccccc23)cc1`, the outcome is reported as “inactive”.
For `COc1ccc(S(=O)(=O)Nc2cc3c(C(C)=O)c(C)oc3c3ccccc23)cc1`, the outcome was “inactive”.
For `Cc1cc(NC(=O)CSc2nc3ccccc3c(=O)n2-c2ccccc2)no1`, the outcome was “inactive”.
With `O=C(O)/C=C/C(=O)Nc1cccc(C(F)(F)F)c1` the outcome was “inactive”.
In the case of `CCC(=O)Nc1ccc(-c2nnc(SCc3ccc(C(=O)Nc4nccs4)cc3)n2CC)cc1`, the outcome is reported as “inactive”.
For `CC(C)C(NC(=O)c1ccccc1NC(=O)C(C)(C)C)C(=O)N1CCOCC1` (configuration not stated), the outcome was “inactive”.
In the case of `CCOC(=O)C[C@@H](C#N)NC(=O)[C@@H]1CCCN1C(=O)[C@@H](NC(=O)c1ccc(N)c(Cl)c1)C(C)(C)C`, the outcome is reported as “inactive”.
For `CCN1CCN(c2cc(=O)n(-c3cc(Cl)ccc3C)c(=O)[nH]2)CC1`, the outcome was “inactive”.
With `Cc1nc(-c2ccccc2OC(F)(F)F)[nH]c(=O)c1Cl` the outcome was “inactive”.
In the case of `CCN(CC)C(=O)c1ccc(C(=O)c2c(C)cc(C)cc2C)cc1`, the outcome is reported as “inactive”.
In the case of `COc1ccc(-c2cc(C(F)(F)F)n3nc(C(=O)NCc4ccco4)c(Cl)c3n2)cc1`, the outcome is reported as “inactive”.
With `O=S(=O)(Nc1nc2ccccc2nc1NCc1ccco1)c1ccc(Cl)cc1` the outcome was “inactive”.
In the case of `Cc1ccc(C(=O)COC(=O)c2cc(=O)[nH]c3ccccc23)cc1C`, the outcome is reported as “inactive”.
